KCNK3 block: human KCNK3 channel inhibitors, primary screen, CHO cells, FluxOR thallium flux, B-score; actives 0.84% (n = 340,000); FluxOR fluorescence; active compounds read low; B-score at 10 µM; AID 602410, 2012;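 active means B-score under library mean minus 4 SD, starting fluorescence ratio at most library mean plus 5 SD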;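 further: more negative B-score means stronger inhibition of thallium flux through KCNK3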
TMEM16A act: TMEM16A chloride channel activators or potentiators, primary screen, cell-based, HTS; AID 623877, 2012; actives 0.3% (n = 340,000); Anoctamin-1 (Mus musculus), Q8BHY3; B-score at 10 µM; HEK293 TMEM16A/YFP-H148Q/I152L, iodide quench fluorescence; active compounds read low;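 active means fluorescence-ratio B-score plate-corrected deviation score at least 3 library SD below zero, with starting fluorescence score within 5 deviations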;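 further: channel opened by trigger with iodide after compound preincubation; score built on the fluorescence ratio of max minus min over baseline; more negative score means more quench and so TMEM16A activation or potentiation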
Target sequence (Q8BHY3 whole entry, looked up): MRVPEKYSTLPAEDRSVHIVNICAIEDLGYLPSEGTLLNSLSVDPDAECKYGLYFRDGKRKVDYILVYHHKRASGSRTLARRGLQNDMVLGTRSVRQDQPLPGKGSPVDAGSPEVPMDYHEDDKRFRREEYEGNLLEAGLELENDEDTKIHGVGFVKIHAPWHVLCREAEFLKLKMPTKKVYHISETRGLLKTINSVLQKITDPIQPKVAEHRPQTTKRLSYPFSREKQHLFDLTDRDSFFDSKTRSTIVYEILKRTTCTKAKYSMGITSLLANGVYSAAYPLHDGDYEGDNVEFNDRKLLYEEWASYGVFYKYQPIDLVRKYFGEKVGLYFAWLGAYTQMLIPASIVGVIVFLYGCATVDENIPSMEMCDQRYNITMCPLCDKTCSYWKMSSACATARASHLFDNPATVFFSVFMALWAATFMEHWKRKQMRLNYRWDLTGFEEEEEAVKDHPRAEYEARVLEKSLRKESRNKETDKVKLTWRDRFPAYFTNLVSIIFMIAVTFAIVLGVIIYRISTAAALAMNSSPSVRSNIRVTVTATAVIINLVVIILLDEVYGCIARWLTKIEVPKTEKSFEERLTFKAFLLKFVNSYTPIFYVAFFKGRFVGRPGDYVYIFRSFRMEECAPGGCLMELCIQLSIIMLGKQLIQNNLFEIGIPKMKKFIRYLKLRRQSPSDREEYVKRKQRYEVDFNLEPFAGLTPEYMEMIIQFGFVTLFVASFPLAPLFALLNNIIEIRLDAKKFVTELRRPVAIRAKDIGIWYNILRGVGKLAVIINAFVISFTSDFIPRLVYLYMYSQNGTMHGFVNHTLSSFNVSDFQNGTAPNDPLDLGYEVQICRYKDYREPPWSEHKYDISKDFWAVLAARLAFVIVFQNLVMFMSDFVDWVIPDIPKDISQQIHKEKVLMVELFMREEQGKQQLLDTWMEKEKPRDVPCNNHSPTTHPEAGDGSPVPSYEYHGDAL
KCNK9 inh: KCNK9 potassium channel inhibitors, primary screen, HEK293 cells, thallium flux; Potassium channel subfamily K member 9 (Homo sapiens), Q9NPC2; FluxOR thallium flux fluorescence; active compounds read low; B-score at 10 µM; actives 1.2% (n = 310,000); AID 488922, 2010;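 active means ratio B-score over 3 SD below the library mean, with starting fluorescence within 5 SD of its mean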;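 further: negative B-score means less thallium flux so channel inhibition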
Kir21 block: inhibitors of mouse Kir2.1 inward-rectifier potassium channel; Inward rectifier potassium channel 2 (Mus musculus), P35561; HEK293-Kir2.1, FluxOR thallium flux fluorescence; active compounds read low; B-score at 10 µM; actives 0.85% (n = 310,000); AID 1672, 2009;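 active means fluorescence ratio B-score at or below minus 3 SD of library scores, with starting-brightness B-score within 2 SD, cut at about -4.2 in these data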;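 further: channel flux triggered by added potassium and thallium sulfate stimulus; B-score of peak minus minimum fluorescence over baseline after thallium stimulus; more negative B-score means stronger Kir2.1 block with less thallium influx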
TMEM16A inh: TMEM16A chloride channel inhibitors, primary screen, cell-based, HTS; normalized B-score (activity score, 25-100; higher = stronger inhibition) at 10 µM; actives 1.2% (n = 310,000); Anoctamin-1 (Mus musculus), Q8BHY3; HEK293 TMEM16A/YFP iodide influx fluorescence, ionomycin;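 active means ratio plate-corrected score three or more library SD toward inhibition, starting fluorescence score within five deviations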;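 further: score derived from kinetic fluorescence span divided by baseline fluorescence per well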
Numbers without * were called inactive; i = inactive; x = no result shown. Most compounds without a hit are left out; they make up all but 3.5% or so of the library.

SMILES | KCNK3 block | TMEM16A act | KCNK9 inh | Kir21 block | TMEM16A inh
CS(=O)(=O)/C(C#N)=C/c1c(-c2ccccc2)nc2n1CCS2 | i | i | i | -1.3 | i
CCN(CC)c1ccc(/C=N/OCC(=O)Nc2cccc(C)c2)cc1 | i | i | i | -0.34 | 25*
CC(=O)c1ccccc1OCCOc1ccccc1C(C)=O | i | i | i | 1.45 | i
COc1ccc(C2CC3(CC(C)(C)NC(SC)=N3)Oc3cc(O)cc(C)c32)cc1 (configuration not stated) | i | i | i | -5.32* | i
Cc1ccc(C(=O)C(c2ccccc2)N2Cc3ccccc3C2=N)cc1 (configuration not stated) | i | i | i | -8.35* | 100*
[O-]/[N+](=C\c1ccncc1)c1ccccc1 | i | i | i | -2.18 | i
COCCn1c(=NC(=O)C2COc3ccccc3O2)sc2cc(S(N)(=O)=O)ccc21 (configuration not stated) | i | i | i | 1.59 | i
COC(=O)c1ccccc1NC(=O)c1ccc2c(c1)OCCCO2 | i | i | -6.83* | 0.68 | i
COc1ccc(CCNC(=O)Cn2nc(C)c3c(C)n(-c4ccccc4)nc3c2=O)c(OC)c1 | i | -7.87* | i | -0.51 | i
COc1ccccc1/C=C/CN1CCSCC1 | i | i | i | -3.78 | i
CC(C)N(Cc1ccccc1)C(=O)CN1c2cccc3cccc(c23)S1(=O)=O | -9.99* | i | x | x | x
N#Cc1c(NCCCO)nc(-c2ccccc2)c2c1CCCC2 | i | i | i | -0.84 | i
Cc1ccc(NS(=O)(=O)c2ccc(NC(=O)c3ccccc3C(=O)O)cc2)c(C)c1 | i | i | i | 1.73 | i
O=C(CSCc1cccc(Cl)c1)Nc1ccccc1-c1ccccc1 | i | i | i | -5.71* | i
COc1cccc2cc(/C(C)=N/Nc3nc(-c4cc(C)ccc4C)cs3)c(=O)oc12 | i | i | i | -0.02 | i
CC(NCCS(=O)(=O)c1ccc(Cl)cc1)c1cccc(Cl)c1 (configuration not stated) | i | i | i | -12.9* | i
Cc1ccccc1C(=O)c1cccn1CC(=O)NC(C)c1ccccc1 (configuration not stated) | i | i | i | -4.38* | i
CCN1C(=S)N[C@@H](c2cccc(F)c2)C(C(=O)OC)=C1C | i | i | i | -1.8 | i
CN1CCN(CC(=O)N2c3ccccc3C(C)(c3ccccc3)CC2(C)C)CC1 (configuration not stated) | i | i | i | -6.19* | i
CC(c1ccc(Br)cc1)N1CC23C=CC(O2)C(C(=O)O)C3C1=O (configuration not stated) | i | i | i | 1.02 | i
CCCC(=O)c1ccc(-c2ccccc2)cc1 | i | i | -7.38* | 0.01 | i
CN(C(=O)c1cccc(COc2ccc(Cl)cc2Cl)c1)c1ccccc1 | i | i | i | -5.98* | 25*
O=c1cc(-c2ccccc2)[nH]n1-c1ccc([N+](=O)[O-])cc1 | i | i | i | -0.21 | 100*
Cc1ccc(NC(=O)c2c(Cl)n(C)c3ccccc23)cc1 | i | i | -7.14* | 0.98 | i
CCOc1ccc(CCNC(=O)CN2C(=O)NC3(CCCCC3)C2=O)cc1OCC | i | i | i | 0.74 | i
SMILES | KCNK3 block | TMEM16A act | KCNK9 inh | Kir21 block | TMEM16A inh
O=C(Nc1ccc2c(c1)OCO2)NC1CCN(Cc2ccccc2)CC1 | i | i | i | -1.32 | i
CC(CC12CC3CC(CC(C3)C1)C2)NCc1ccccc1O (configuration not stated) | i | i | i | -5.04* | i
COc1ccccc1N1CCN(C(=O)C2CCCN(S(=O)(=O)c3ccc4c(c3)oc(=O)n4C)C2)CC1 (configuration not stated) | i | i | i | 0.38 | 25*
COc1cccc(NC(=O)Nc2nc(SC)ns2)c1 | i | i | i | -0.3 | i
Cc1ccc(-c2csc3ncnc(NS(=O)(=O)c4ccc(Cl)cc4)c23)cc1 | i | i | i | 0.95 | i
C=CCn1c(SC/C=C/c2ccccc2)nnc1-c1sc(N)nc1C | i | i | i | -5.7* | i
C=CCn1c(SCC(=O)NC(=O)c2cccc([N+](=O)[O-])c2)nnc1-c1ccccc1 | i | i | i | -0.05 | i
O=C(c1ccc(-n2cncn2)c([N+](=O)[O-])c1)N1CCN(S(=O)(=O)c2cccc(F)c2)CC1 | i | i | i | -0.05 | i
CCC(=O)c1cn(CC(=O)Nc2cccc(C)c2)c2ccccc12 | i | i | i | -0.14 | i
CCOc1ccccc1OCCCCCc1c(C)n[nH]c1C | i | i | i | -4.81* | i
Cn1c(=O)c2c(ncn2CC(=O)Nc2nc(-c3ccccc3Cl)cs2)n(C)c1=O | i | -10.2* | i | -0.91 | i
Cc1ccc(N(Cc2ccccc2)C(=O)c2cc(S(=O)(=O)N3CCOCC3)ccc2F)cc1 | i | i | x | x | x
COc1cccc(CNCCc2c[nH]c3ccccc23)c1OCc1ccc(F)cc1 | i | i | i | -11.5* | i
CC(C)N(C(=O)COC(=O)CNC(=O)c1ccc(Br)cc1)c1ccccc1 | i | i | i | -1.35 | i
Cc1noc(C)c1CSc1nnc2scc(-c3ccc(Cl)cc3)n12 | i | i | i | -4.38* | i
COc1cc(NC(=O)c2ccc(S(=O)(=O)N(C)c3ccccc3)cc2)cc(OC)c1 | -9.08* | i | x | x | x
Cc1ccc(Cl)cc1N1CCN(Cc2nc3c(c(=O)[nH]c(=O)n3C)n2CCc2ccccc2)CC1 | i | i | i | 2.64 | i
CCSc1nsc(NC(=O)Nc2cccc(F)c2)n1 | i | i | i | -0.52 | 100*
OCCNC(=S)NCc1ccccc1 | i | i | i | 0.36 | i
O=C(CN1CCN(S(=O)(=O)c2ccccc2)CC1)NC(=O)NCc1ccccc1 | i | -10.5* | i | -1.8 | i
CCC/C(=N\NC(=O)C1CC1)c1ccc(Br)cc1 | i | i | i | -0.06 | i
OC(COCCOc1ccc(Br)cc1)CN1CCN(Cc2ccccc2)CC1 (configuration not stated) | i | i | i | -7.4* | i
c1ccc(NC2=NCCN2CCCC2CCCCC2)cc1 | i | i | x | x | i
Cc1ccc(C)c(NC(=O)CN(C)C(=O)c2ccccc2Cc2ccccc2)c1 | i | i | i | -4.27* | i

Screening data deposited in PubChem BioAssay by Johns Hopkins Ion Channel Center.
